Laboratory results: PubChem BioAssay AID602295 (Broad Institute, 2012)
Activity calls are given as the source filed them.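 Rule for the calls: active = every separate test run called active, meaning the signal drops and a potency is fitted within twice the top valid dose; inconclusive = runs disagree, poor fit, or flat partial inhibition; inactive = all runs inactive, flat, opposite direction or too weak.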

biological target: Mitogen-activated protein kinase 3 (Homo sapiens) (UniProt P27361); assay: ERK1 kinase inhibitors, dose response, selectivity assay for Dyrk1A inhibitor NFAT project, biochemical, ADP-Glo luminescence, cherry pick, set 2 (AID 602295); conditions: 120 min; series mostly up to 10 µM
Sequence (P27361 whole entry, looked up): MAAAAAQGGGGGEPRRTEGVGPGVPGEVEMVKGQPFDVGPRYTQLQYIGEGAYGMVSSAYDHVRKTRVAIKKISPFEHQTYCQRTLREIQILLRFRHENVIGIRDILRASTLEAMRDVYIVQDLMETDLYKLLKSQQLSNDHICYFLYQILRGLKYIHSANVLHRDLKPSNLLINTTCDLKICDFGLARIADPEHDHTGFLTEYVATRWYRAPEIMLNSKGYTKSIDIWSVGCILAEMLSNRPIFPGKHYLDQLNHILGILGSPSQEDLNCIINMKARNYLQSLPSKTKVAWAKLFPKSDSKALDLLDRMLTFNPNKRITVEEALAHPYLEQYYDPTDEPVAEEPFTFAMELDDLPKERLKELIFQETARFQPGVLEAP

outcome, inactive:
c1nc(NCC2CCCC2)c2cc(-c3ccc4c(c3)OCO4)ccc2n1
Clc1ccc(CNc2nccc(-c3ccc4c(c3)OCCO4)n2)cc1Cl
Cc1csc(CN(C)c2ncnc3ccc(-c4ccc5c(c4)OCO5)cc23)n1
CC(=O)Nc1cccc(NC(=O)c2cc3ccccc3o2)c1
CC(=O)Nc1ccc(SCc2ncc(-c3ccccc3)o2)cc1
COc1cccc(NC(=O)Nc2ccc3c(c2)N(C)C(=O)CS3)c1
Clc1ccc(CNc2nccc(-c3ccc4cn[nH]c4c3)n2)cc1Cl
O=c1cc(-c2ccccc2Cl)oc2c(NS(=O)(=O)c3ccccc3C(F)(F)F)ccc(O)c12
O=C(NCc1ccco1)c1sc2ccccc2c1Cl
CCCNc1ncnc2ccc(-c3ccc4c(c3)OCO4)cc12
Cc1occc1CNc1ncnc2ccc(-c3ccc4c(c3)OCO4)cc12
COc1cccc(Nc2ncnc3ccccc23)c1
Brc1ccc(CNc2nccc(-c3ccc4c(c3)OCO4)n2)cc1Br
c1cncc(CNc2nccc(-c3ccc4[nH]ncc4c3)n2)c1
CN(C)S(=O)(=O)c1ccc(NC(=O)c2cc3ccccc3o2)cc1
Cc1noc(NS(=O)(=O)c2ccc(NC(=O)c3oc4ccc(Cl)cc4c3C)cc2)c1C
CCOC(=O)c1ccc2ncc(C(=O)OCC)c(Nc3ccc(N4CCOCC4)cc3)c2c1
CN(C)S(=O)(=O)c1ccc(Cl)c(C(=O)Nc2cccc3ncccc23)c1
Clc1ccc(Nc2nccc(-c3ccc4c(c3)OCO4)n2)cc1
COc1ccc(-c2cc(NCCc3ccncc3)n3ncnc3n2)cc1
Cc1nc(CNc2ncnc3ccc(-c4ccoc4)cc23)cs1
Cc1c(-c2ccnc(NCc3ccc(Cl)cc3)n2)sc(=O)n1C
c1cncc(CNc2nccc(-c3ccc4cn[nH]c4c3)n2)c1
Cc1nc(CNc2ncnc3ccc(-c4ccc5c(c4)OCO5)cc23)cs1
O=C(Nc1nc(-c2ccncc2)cs1)c1ccco1
c1cncc(CNc2nccc(-c3ccc4c(c3)OCO4)n2)c1
c1nc(NCC2CCCOC2)c2cc(-c3ccc4c(c3)OCO4)ccc2n1 (stereo not drawn)
CCN1CCN(Cc2ccc(NC(=O)c3ccc(C)c(NC(=O)N4CCNC4=O)c3)cc2C(F)(F)F)CC1
COc1ccc2c(c1)CCc1c-2n[nH]c1C(=O)O
Cc1noc(NS(=O)(=O)c2ccc(NC(=O)c3oc4ccc(F)cc4c3C)cc2)c1C
CC(=O)Nc1ccc(Nc2cc(C)nc3c(-c4ccccc4)cnn23)cc1
c1coc(CCNc2ncnc3ccc(-c4ccc5c(c4)OCO5)cc23)c1
Clc1ccc(CNc2ccnc(-c3ccc4[nH]ncc4c3)n2)cc1Cl
